High-throughput results from PubChem BioAssay.
Hits are enriched below; roughly 12% of the tested compounds scored in any of these assays.
HP1b binding inh: HP1-beta chromodomain-methylated histone interaction inhibition. Potency, µM (series often up to 114 µM), usual class: inhibitors. actives 0.56% (n = 390,000). P83916. AlphaScreen HP1-beta / biotin-H3K9me3 peptide binding. AID 540317; note: nearly all actives have a fitted effect of over 70% in size
Target sequence (P83916 whole entry, looked up): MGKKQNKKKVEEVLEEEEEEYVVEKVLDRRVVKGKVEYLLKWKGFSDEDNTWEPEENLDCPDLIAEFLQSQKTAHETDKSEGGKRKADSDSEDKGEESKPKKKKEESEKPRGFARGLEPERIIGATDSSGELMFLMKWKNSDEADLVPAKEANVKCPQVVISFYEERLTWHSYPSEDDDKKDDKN
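AlphaScreen: HP1-beta (50 nM) preformed 30 min with biotin-H3(1-18)K9me3 peptide (50 nM) in PBS pH 7.4, 0.01% Tween-20. Compound added for 30 min at RT, then streptavidin donor/nickel chelate acceptor beads (10 ug/mL) for 30 min.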
Sfp inh: Sfp phosphopantetheinyl transferase inhibition | actives 3.5% (n = 310,000) | Biochemical Sfp PPTase activity, qHTS | Q9F4F7 | Potency, µM, hits mostly inhibitors;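 note: the enzyme is Sfp with the accession as filed and its product quenches rhodamine fluorescence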
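After 15 min at room temperature with compound, 15 nM Sfp received 5 uM rhodamine-CoA plus 12.5 uM BHQ-2-ybbR (50 mM Hepes pH 7.6, 10 mM MgCl2). Rate came from the fluorescence difference over 30 min, ex 525/em 598 nm.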
PLK1 PBD inh: inhibitors of human PLK1 polo-box domain binding; P53350; Plk1 PBD binding of FITC phosphopeptide, fluorescence polarization; Potency, µM, most hits filed as inhibitors; actives 2.8% (n = 360,000); note: series mostly up to about 57 µM; nearly all actives have a fitted effect of over 65% in size
BAZ2B block: inhibitors of human BAZ2B bromodomain. actives 4.4% (n = 360,000). Potency, µM (top dose mostly 114 µM), hits mostly inhibitors. Q9UIF8. AID 504333. AlphaScreen BAZ2B-H3K14Ac peptide displacement; note: nearly all actives have a fitted effect of over 60% in size
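BAZ2B 50 nM plus b-H3(5-23)K14Ac 50 nM, PBS pH 7.4/0.01% Tween-20, 30 min RT; compound added (max 110 uM), 30 min RT; streptavidin donor/Ni-chelate acceptor beads 10 ug/mL final, 20 min dark; AlphaScreen read.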
JMJD2A Tudor inh: blocks the human JMJD2A Tudor domain | O75164 | AlphaScreen JMJD2A-Tudor / H3K4me3 peptide binding | Potency, µM (highest dose often 114 µM), hits mostly inhibitors | actives 4.4% (n = 390,000); note: nearly all actives have a fitted effect of over 50% in size
G9a inh: inhibitors of human histone lysine methyltransferase G9a; Q96KQ7; G9a H3K9 monomethylation, AlphaScreen, 2 h; Potency, µM (titrated, usually from 102 µM), hits mostly inhibitors; actives 8.8% (n = 350,000); AID 504332; note: nearly all actives have a fitted effect of over 75% in size
Target sequence (Q96KQ7 913-1193 limits assumed): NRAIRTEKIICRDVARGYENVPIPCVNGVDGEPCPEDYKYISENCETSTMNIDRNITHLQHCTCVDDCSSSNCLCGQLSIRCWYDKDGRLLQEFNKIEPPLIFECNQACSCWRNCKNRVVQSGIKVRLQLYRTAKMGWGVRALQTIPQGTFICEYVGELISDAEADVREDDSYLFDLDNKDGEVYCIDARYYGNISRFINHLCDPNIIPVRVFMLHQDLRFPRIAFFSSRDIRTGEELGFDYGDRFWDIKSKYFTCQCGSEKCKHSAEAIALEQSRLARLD
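Quantitative HTS format: methyltransferase activity on a biotin-tagged H3K9 peptide is measured by AlphaScreen, using a rabbit anti-monomethyl-H3K9 antibody with streptavidin donor and anti-IgG acceptor beads. Final levels are 20 nM enzyme, 500 nM peptide, 20 uM SAM; 2 h RT.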
A number is an active result; . = inactive; ? = inconclusive; / = no result given; [ ] = another dose, or the depositor's remark. Calls come from the whole dose curve; as a rule, active = well fitted curve in the direction sought with a large enough effect; inconclusive = small, poorly fitted or top-dose-only effect, or another doubt; inactive = no such curve, though single readings can be large; an effect the other way counts as inactive or inconclusive.

SMILES	HP1b binding inh	Sfp inh	PLK1 PBD inh	BAZ2B block	JMJD2A Tudor inh	G9a inh
N#CC(c1ccc(Cl)cc1)c1ccc2c(C(F)(F)F)cc(C(F)(F)F)nc2n1 (centres undefined)	8.9µM	.	.	32µM	50µM	11µM
O=C(CCc1nc(-c2ccccc2F)no1)Nc1cccc(C(F)(F)F)c1	.	/	/	.	.	.
CCN1CCCC1CNCC(O)COc1ccc(C(C)(C)C)cc1C (centres undefined)	.	.	?	?	1.6µM	?
CCOc1cc(/C=C2\C(=N)N3N=C(S(C)(=O)=O)SC3=NC2=O)ccc1OCCOc1cccc(OC)c1	?	.	26.7µM	70.8µM	79.4µM	.[2.33 µM]
O=C(Cc1ccccc1)Nc1ccc(S(=O)(=O)N2CCCC2)cc1	.	.	.	.	.	.
O=C(OCC#CCSc1nnc(-c2cccc3ccccc23)o1)C1CCCC1	/	/	/	/	.	/
CC1CCc2c(sc3nc(CN4CCOCC4)nc(N4CCc5ccccc5C4)c23)C1 (centres undefined)	.	.	.	?	?	?
CCCn1c(N)c(C(=O)CSc2nc3ncc(Cl)cc3[nH]2)c(=O)n(C)c1=O	.	/	.	.	.	.[2.33 µM]
COCCOC(=O)C1=C(C)OC(N)=C(C#N)C1c1cc2cccc(C)c2nc1Cl (centres undefined)	.	?	.	50.1µM	.	/
CC1CCCN(C(=S)Nc2ccc(F)cc2)C1 (centres undefined)	.	.	.	.	.	.
CCNc1ncc2nc(-c3cccs3)c(=O)n(Cc3cccs3)c2n1	/	.	/	/	/	.[0.501 µM]
COc1ccc(NC(=O)CN2C(=O)CC(c3ccco3)Sc3ccccc32)cc1OC (centres undefined)	.	/	/	?	?	.
Cc1cccc(NC(=S)Nc2cccc(C)n2)n1	.	.	.	.	.	.
O=C(Cc1ccc(F)cc1)Nc1cccc(-c2cn3c(n2)SCC3)c1	.	.	.	?	.	10µM
CN1CCN(C(=O)CCN2C(=O)/C(=C/c3ccc(F)cc3)SC2=S)CC1	.	.	.	?	.	70.8µM
COc1ccc(C(=O)C/C(=C\C(=O)c2ccc(C)cc2)c2ccccc2)cc1	.	.	.	.	.	.
CCSc1nnc(NC(=O)C(NC(=O)c2ccc(Cl)cc2)C(C)C)s1 (centres undefined)	.	.	.	.	.	.
O=C(c1cc(-c2ccc(Cl)cc2)n[nH]1)N1CCc2ccccc2C1	.	.	.	.	.	.
COc1cc(CNC(C)C)c(Br)cc1OC1CCCC1	.	.	.	.	.	.
Cc1cc(C)c(NC(=O)COC(=O)Cc2ccsc2)c(C)c1	.	.	27µM	.	.	.
O=C(NC(=S)Nc1ccc(N2CCCCC2)cc1)c1ccco1	16µM	.	.	45µM	40µM	?
CCc1nnc(NS(=O)(=O)c2ccc(NS(=O)(=O)c3ccccc3[N+](=O)[O-])cc2)s1	.	.	24µM	.	.	?
CN(C)C(CNC(=S)Nc1ccc(Cl)cc1)c1cccnc1 (centres undefined)	.	.	.	.	.	.
Cc1c(-c2cc(C(=O)O)c3ccccc3n2)cnn1C	.	.	.	.	.	44.7µM
CCNc1nnc(SCC(=O)NC2CCCCCC2)s1	.	/	.	.	.	3.5µM
SMILES	HP1b binding inh	Sfp inh	PLK1 PBD inh	BAZ2B block	JMJD2A Tudor inh	G9a inh
COCc1ccc(C(=O)Nc2ccccc2C(=O)NCc2cccnc2)cc1	.	.	.	.	.	.
O=C(Cc1cccnc1)N[C@@H]1CC[C@H](CCn2cc(Cc3ccccc3)nn2)O[C@@H]1CO	/	/	.	/	/	/
CCOC(=O)c1cc(=O)[nH]c2ccccc12	.	.	.	.	.	.
COc1ccc2c(Cl)c(C(=O)N/N=C/c3ccc4c(c3)OCO4)sc2c1	.	?	.	.	.	.[12.7 µM]
CN(C)CCn1c(=S)[nH]c2ncccc2c1=O	.	50µM	.	.	.	28µM
CCOc1ccc(N(CC(=O)O)S(=O)(=O)c2ccc(F)cc2)cc1	.	.	.	.	.[11.4 µM]	.
CC1CC=C2C(C#N)=C(N)C(C#N)(C#N)C(c3cccs3)C2C1 (centres undefined)	.	.	27µM	.	.	40µM
O=C(C1CCN(Cc2ccc(F)cc2)CC1)N(CCc1ccccc1)Cc1ccccc1	?	.	.	?	6.31µM	12.6µM
CN(C)c1ccc(-c2n[nH]c(=S)n2-c2ccccc2)cc1	.	.	.	.	7.9µM	1.8µM
CC(C)C[C@H](NC(=O)[C@H](CCC(N)=O)NC(=O)[C@H](CCCCN)NC(=O)[C@H](CCC(N)=O)NC(=O)[C@@H](N)CCC(=O)O)C(=O)N[C@@H](CCC(N)=O)C(=O)O	/	.	/	/	/	.
COc1ccc(-c2nc3sc(CCNC(=O)Cc4ccc(F)cc4)c(C)n3n2)cc1	.	/	/	.	.	.
COc1ccc(CCNc2ncnc3c2c(C)c(C)n3CCCN(C)C)cc1OC	.	.	.	.	?	?
NC(=O)NNc1ncc(C(F)(F)F)cc1Cl	.	50µM	.	.	.	?
CCc1ccccc1N1C(=O)CC(N2CCc3ccccc32)C1=O (centres undefined)	.	.	.	.	.	?
C#CCOC(=O)CCCN1C(=O)c2cccc3cccc(c23)C1=O	/	/	.	/	/	/
Cc1ccc(S(=O)(=O)N2CCCC(C(=O)N3CCN(c4ccccc4)CC3)C2)cc1 (centres undefined)	.	.	.	.	.	.
COc1cc(-c2cc(OC)c(O)c(OC)c2)cc(OC)c1O	?	/	.	/	.	/
CCOC(=O)c1cn2ccc(C)cc2n1	.	.	26.7µM	.	?	.[0.501 µM]
COc1cccc2cc(C(=O)N3CCC(C)CC3)c(=O)oc12	.	.	.	.	.	50µM
COc1cc(/C=C2\SC(=S)N(Nc3ncc(C(F)(F)F)cc3Cl)C2=O)ccc1O	?	?	.	35µM	?	40µM
Cc1cccc(-n2c(-c3csc(C)c3C)n[nH]c2=S)c1	.	.	.	.	22µM	1.1µM
COc1ccc(C2C=C(c3ccc(Cl)cc3)Nc3nc(-c4ccc(Cl)cc4)nn32)cc1 (centres undefined)	.	/	/	?	.	?
CC(C)c1ccc(C(=O)CN2C(=O)NC3(CCc4ccccc43)C2=O)cc1 (centres undefined)	.	/	.	/	.	/
Fc1ccc(-n2c(-c3ccc4c(c3)OCO4)n[nH]c2=S)cc1Cl	.	.	.	.	.	1.4µM
O=S(=O)(NCCc1csc2nc(-c3ccccc3)nn12)c1cc(F)ccc1F	.	/	/	.	.	.
CC1(C)Oc2ccc3ccc(=O)oc3c2/C(=C/NNC(N)=S)C1=O	.	.	.	50.1µM	?	7.08µM
O=C(NC1CCCCC1)c1c2c(nc3ccccc13)CCC2	.	.	.	50.1µM	.	?
COc1ccc(Cl)cc1NC(=S)NNC(=O)c1cccs1	.	.	.	.	?	28.2µM
